Measured values reported in PubChem BioAssay (Tox21).
Records with an inconclusive call do not appear. The source made the active and inactive calls. The call rests on the fitted dose curve.

What was measured:
[1] = molecular target: Acetylcholinesterase (Homo sapiens) (UniProt P22303); assay: Acetylcholinesterase (AChE) small molecule antagonists: colormetric cell-based qHTS assay (AID 1347395); further: nearly all actives have a fitted effect of over 30% in size
How it was run: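 Endogenous AChE of human neuroblastoma SH-SY5Y cells was measured with an Ellman-type DTNB/acetylthiocholine mix. Compound pretreatment lasted 30 min at 37 C; substrate reaction ran 90 min at 37 C.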

[2] = molecular target: Acetylcholinesterase (Homo sapiens) (UniProt P22303); assay: Acetylcholinesterase (AChE) small molecule antagonists: enzyme-based qHTS assay (AID 1347397); details: Potency: AChE enzyme activity inhibition; outcome: AChE enzyme activity inhibition; further: nearly all actives have a fitted effect of over 55% in size
How it was run: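 rhAChE 50 mU/mL (dispensed) + cpd or DMSO, 30 min RT; add DTNB/acetylthiocholine cocktail, 10 min RT; colorimetric thiocholine readout. qHTS, 1536-well format.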

[3] = molecular target: Acetylcholinesterase (Homo sapiens) (UniProt P22303); assay: Acetylcholinesterase (AChE) small molecule antagonists: fluorescence cell-based qHTS assay (AID 1347398); details: Potency: AChE activity; outcome: AChE activity; further: nearly all actives have a fitted effect of over 50% in size
How it was run: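 Read-out is Thiolite Green fluorescence at Ex/Em = 490/520 nm, formed by reaction with thiocholine released when cellular AChE in SH-SY5Y cells hydrolyzes acetylthiocholine. Compounds were preincubated 30 min at 37 C before substrate.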

[4] = molecular target: Acetylcholinesterase (Homo sapiens) (UniProt P22303); assay: Acetylcholinesterase (AChE) small molecule antagonists: enzyme-based qHTS assay with human liver microsomes (AID 1347399); details: Potency: qHTS inhibition; outcome: qHTS inhibition; further: nearly all actives have a fitted effect of over 60% in size
How it was run: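 Recombinant human AChE (50 mU/mL in the enzyme mix) and human liver microsomes (0.25 mg/mL final) were preincubated with compound and NADPH (0.25 mg/mL final) for 30 min at 37 C. Acetylthiocholine/DTNB was then added; thiocholine was read colorimetrically after 10 min at room temperature.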
On the % scale 0 is the no-effect control and ±100 the full control effect.

Acetylcholinesterase (Homo sapiens), sequence (P22303 whole entry, looked up): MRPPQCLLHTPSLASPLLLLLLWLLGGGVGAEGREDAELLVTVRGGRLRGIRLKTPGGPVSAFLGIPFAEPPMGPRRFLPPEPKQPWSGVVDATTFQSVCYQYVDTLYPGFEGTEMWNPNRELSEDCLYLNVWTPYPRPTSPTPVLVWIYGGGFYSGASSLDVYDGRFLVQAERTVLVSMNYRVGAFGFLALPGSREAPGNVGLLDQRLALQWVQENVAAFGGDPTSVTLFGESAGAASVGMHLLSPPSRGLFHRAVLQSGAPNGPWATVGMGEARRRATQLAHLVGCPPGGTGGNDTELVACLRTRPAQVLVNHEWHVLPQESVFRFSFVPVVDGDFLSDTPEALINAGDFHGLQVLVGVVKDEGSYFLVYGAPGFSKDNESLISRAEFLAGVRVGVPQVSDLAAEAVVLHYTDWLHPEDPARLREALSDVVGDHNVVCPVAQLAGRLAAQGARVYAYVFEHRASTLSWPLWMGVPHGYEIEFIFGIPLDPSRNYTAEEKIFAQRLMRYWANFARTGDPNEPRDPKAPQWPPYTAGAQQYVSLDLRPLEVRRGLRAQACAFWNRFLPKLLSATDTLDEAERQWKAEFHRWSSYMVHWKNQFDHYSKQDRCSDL

S=C(S)NCCNC(=S)S
inactive: Potency [1] | Potency [2] | Potency [3] | Potency [4]

CCC(=O)Nc1ccc(O)cc1
inactive: Potency [1] | Potency [2] | Potency [3] | Potency [4]

CCCCCCCCCCCCCCCC(=O)OC[C@H](O)[C@H]1OC(=O)C(O)=C1O
inactive: Potency [1] | Potency [2] | Potency [3] | Potency [4]

O=C1Cc2cc(Cl)ccc2N1
inactive: Potency [1] | Potency [2] | Potency [3] | Potency [4]

CCOc1ccc(N=Nc2ccc(/C=C/c3ccc(N=Nc4ccc(OCC)cc4)cc3S(=O)(=O)O)c(S(=O)(=O)O)c2)cc1
inactive: Potency [1] | Potency [2] | Potency [3] | Potency [4]

O=[N+]([O-])c1ccc(NCCO)c(OCCO)c1
inactive: Potency [1] | Potency [2] | Potency [3] | Potency [4]

OC1CCCCC1
inactive: Potency [1] | Potency [2] | Potency [3] | Potency [4]

CCO[Si](CCCS)(OCC)OCC
inactive: Potency [1] | Potency [2] | Potency [3] | Potency [4]

O=C(O)c1cc(C(=O)O)cc([N+](=O)[O-])c1
inactive: Potency [1] | Potency [2] | Potency [3] | Potency [4]

O=C1Nc2ccccc2C1(c1ccc(O)cc1)c1ccc(O)cc1
inactive: Potency [1] | Potency [2] | Potency [3] | Potency [4]

Cc1ccc([N+](=O)[O-])cc1S(=O)(=O)O
inactive: Potency [1] | Potency [2] | Potency [3] | Potency [4]

CC(C)OC=O
inactive: Potency [1] | Potency [2] | Potency [3] | Potency [4]

CCCCCCCCS(=O)(=O)O
inactive: Potency [1] | Potency [2] | Potency [3] | Potency [4]

CCOC(=O)c1ccc(N)cc1
inactive: Potency [1] | Potency [2] | Potency [3] | Potency [4]

O=Cc1cccc([N+](=O)[O-])c1
inactive: Potency [1] | Potency [2] | Potency [3] | Potency [4]

NC(=O)N1C(=O)C(C(=O)c2cc(Cl)cs2)c2cc(F)c(Cl)cc21 (stereo not given)
inactive: Potency [1] | Potency [2] | Potency [3] | Potency [4]

O=C(O)CCc1ccccc1
inactive: Potency [1] | Potency [2] | Potency [3] | Potency [4]

CCCCOCCOCCOC(C)=O
inactive: Potency [1] | Potency [2] | Potency [3] | Potency [4]

C=CC(=O)OCCOC1C2CCC1C1CC=CC12 (stereo not given)
inactive: activity, negative = inhibition [1] 0.351% [at 23.6 µM] | activity change, negative = inhibition [2] 0.411% [at 23.6 µM] | activity change, negative = inhibition [3] -2.44% [at 23.8 µM] | activity change, negative = inhibition [4] 0.164% [at 23.6 µM]

Cc1cc(C)c(N=Nc2c(O)c(S(=O)(=O)O)cc3cc(S(=O)(=O)O)ccc23)cc1C
inactive: activity, negative = inhibition [1] 0.116% [at 10.5 µM] | activity change, negative = inhibition [2] 0.136% [at 10.5 µM] | activity change, negative = inhibition [3] -0.662% [at 10.5 µM] | activity change, negative = inhibition [4] 0.432% [at 10.5 µM]

CCOc1ccc2c(c1)C(C)=CC(C)(C)N2
inactive: Potency [1] | Potency [2] | Potency [3] | Potency [4]

Brc1cc(Oc2cc(Br)c(Br)c(Br)c2Br)c(Br)c(Br)c1Br
inactive: Potency [1] | Potency [2] | Potency [3] | Potency [4]

Nc1ccc(N)c2c1C(=O)c1ccccc1C2=O
inactive: Potency [1] | Potency [2] | Potency [3] | Potency [4]

Cc1cccc(C)c1NC(=O)c1ccc(N)cc1
inactive: Potency [1] | Potency [2] | Potency [3] | Potency [4]

CCCCS(=O)(=O)N[C@@H](Cc1ccc(OCCCCC2CCNCC2)cc1)C(=O)O
inactive: Potency [1] | Potency [2] | Potency [3] | Potency [4]

CCCCCCCC(=O)Oc1c(Br)cc(C#N)cc1Br
inactive: Potency [1] | Potency [2] | Potency [3] | Potency [4]

CCOC(C)=O
inactive: Potency [1] | Potency [2] | Potency [3] | Potency [4]

CCCCCCCCCCN
inactive: Potency [1] | Potency [2] | Potency [3] | Potency [4]

CCOc1ccccc1C(N)=O
inactive: Potency [1] | Potency [2] | Potency [3] | Potency [4]

CCCCC1C(=O)N(c2ccccc2)N(c2ccccc2)C1=O
inactive: Potency [1] | Potency [2] | Potency [3] | Potency [4]

NC(CO)C(=O)NNCc1ccc(O)c(O)c1O (stereo not given)
inactive: Potency [1] | Potency [2] | Potency [3] | Potency [4]

Nc1ccc([N+](=O)[O-])c(N)c1
inactive: Potency [1] | Potency [2] | Potency [3] | Potency [4]

CCCCCCCCCCCCOCC1CO1 (stereo not given)
inactive: Potency [1] | Potency [2] | Potency [3] | Potency [4]

CCC/C=C/C=O
inactive: Potency [1] | Potency [2] | Potency [3] | Potency [4]

Nc1ccn([C@@H]2O[C@H](CO)[C@@H](O)[C@@H]2O)c(=O)n1
inactive: Potency [1] | Potency [2] | Potency [3] | Potency [4]

C=Cc1ccc(C(C)(C)C)cc1
inactive: Potency [1] | Potency [2] | Potency [3] | Potency [4]

CS(=O)(=O)OCCCCOS(C)(=O)=O
inactive: Potency [1] | Potency [2] | Potency [3] | Potency [4]

CC(=O)CC/C=C(\C)CCC=C(C)C
inactive: Potency [1] | Potency [2] | Potency [3] | Potency [4]

O=C(O)Cc1csc(-c2ccc(Cl)cc2)n1
inactive: Potency [1] | Potency [2] | Potency [3] | Potency [4]

CC(C)(CC(=O)O)C(=O)O
inactive: Potency [1] | Potency [2] | Potency [3] | Potency [4]

CCCCCCCCCOS(=O)(=O)O
inactive: Potency [1] | Potency [2] | Potency [3] | Potency [4]

CC(C)(C)C(O)/C=C/c1ccc2c(c1)OCO2 (stereo not given)
inactive: Potency [1] | Potency [2] | Potency [3] | Potency [4]

CC(=O)OC1CC(C)OC(C)O1 (stereo not given)
inactive: Potency [1] | Potency [2] | Potency [3] | Potency [4]

CCCCNc1ccccc1
inactive: Potency [1] | Potency [2] | Potency [3] | Potency [4]

N#CCC(=O)NN
inactive: Potency [1] | Potency [2] | Potency [3] | Potency [4]

O=C(O)CC(=O)C(=O)O
inactive: Potency [1] | Potency [2] | Potency [3] | Potency [4]

CC(=O)OCc1ccco1
inactive: Potency [1] | Potency [2] | Potency [3] | Potency [4]

CCC(O)OCCCOC (stereo not given)
inactive: Potency [1] | Potency [2] | Potency [3] | Potency [4]

Cc1ccc(NC=O)c(C)c1
inactive: Potency [1] | Potency [2] | Potency [3] | Potency [4]

Cc1ccc(C)c(O)c1
inactive: Potency [1] | Potency [2] | Potency [3] | Potency [4]

O=C(NCC1CN(c2ccc(N3CCOCC3=O)cc2)C(=O)O1)c1ccc(Cl)s1 (stereo not given)
inactive: Potency [1] | Potency [2] | Potency [3] | Potency [4]

COc1cc(S(=O)(=O)Nc2ccccc2)c(OC)cc1N
inactive: Potency [1] | Potency [2] | Potency [3] | Potency [4]

C/C=C(\C)C(=O)OCc1ccccc1
inactive: Potency [1] | Potency [2] | Potency [3] | Potency [4]

C/C=C(/C(=C/C)c1ccc(O)cc1)c1ccc(O)cc1
inactive: Potency [1] | Potency [2] | Potency [3] | Potency [4]

Cn1ccc2cc3c(cc21)CCN3C(=O)Nc1cccnc1
inactive: activity, negative = inhibition [1] -3.7% [at 23.6 µM] | activity change, negative = inhibition [2] -19.7% [at 23.6 µM] | activity change, negative = inhibition [3] -28.9% [at 23.8 µM] | activity change, negative = inhibition [4] 2.86% [at 23.6 µM]

CC1CCC(C(C)(C)S)C(=O)C1 (stereo not given)
inactive: Potency [1] | Potency [2] | Potency [3] | Potency [4]

O=C(Cl)c1ccc(Cl)cc1Cl
inactive: Potency [1] | Potency [2] | Potency [3] | Potency [4]

COc1cc2c(cc1OC)-c1cc(=Nc3c(C)cc(C)cc3C)n(C)c(=O)n1CC2
inactive: Potency [1] | Potency [2] | Potency [3] | Potency [4]

CCCCCCCCCCCCCCCCCC(=O)OCC(CC)CCCC (stereo not given)
inactive: Potency [1] | Potency [2] | Potency [3] | Potency [4]

C=CCCC
inactive: Potency [1] | Potency [2] | Potency [3] | Potency [4]
